According to PubChem BioAssay AID1159580 (chemical genetic matrix, 2015):
About 2,000 (36%) of roughly 5,500 compounds were called active. Not shown: some 18% with an inconclusive outcome. Cut-off read from the data, not from the text of the source: active = normalized growth mostly below about 0.91 (no sharp cut-off); inconclusive = no clear call, values can overlap the other calls; inactive = mostly above about 0.92. The list shows a part of the results.

Test: chemical genetic growth profiling, strain panel (AID 1159580);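 note: tested at 20 µM; growth read once vehicle control cultures reached saturation at 30 °C; 1 = growth at the plate median or of vehicle wells; lower values mean less growth of the strain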
Details: S. cerevisiae deletion strains, growth OD

Measured: normalized growth

CN(C)[C@@H]1C(=O)C(C(=O)NCN2CCCC2)=C(O)[C@@]2(O)C(=O)C3=C(O)c4c(O)cccc4[C@@](C)(O)[C@H]3C[C@@H]12
active: locus YEL003W, strain gim4, stronger effect = lower value 0.732 | locus YLR221C, strain rsa3, stronger effect = lower value 0.907 | locus YLR357W, strain rsc2, stronger effect = lower value 0.787 | locus YMR058W, strain fet3, stronger effect = lower value 0.879 | locus YNL248C, strain rpa49, stronger effect = lower value 0.796 | locus YOR001W, strain rrp6, stronger effect = lower value 0.89 | locus YOR106W, strain vam3, stronger effect = lower value 0.849
inactive: locus YAL021C, strain ccr4, stronger effect = lower value 0.935 | locus YAL026C, strain drs2, stronger effect = lower value 0.976 | locus YAL030W, strain snc1, stronger effect = lower value 0.994 | locus YBL061C, strain skt5, stronger effect = lower value 0.999 | locus YBR009C, strain hhf1, stronger effect = lower value 0.965 | locus YBR023C, strain chs3, stronger effect = lower value 0.992 | locus YBR171W, strain sec66, stronger effect = lower value 1.02 | locus YBR231C, strain swc5, stronger effect = lower value 0.974 | locus YBR279W, strain paf1, stronger effect = lower value 1 | locus YCL011C, strain gbp2, stronger effect = lower value 0.94 | locus YCL016C, strain dcc1, stronger effect = lower value 0.997 | locus YCL061C, strain MRC1, stronger effect = lower value 0.997 | locus YCL069W, strain vba3, stronger effect = lower value 1.02 | locus YCR088W, strain abp1, stronger effect = lower value 1.01 | locus YDL005C, strain med2, stronger effect = lower value 1.04 | locus YDL040C, strain nat1, stronger effect = lower value 1.02 | locus YDR001C, strain nth1, stronger effect = lower value 1.01 | locus YDR069C, strain doa4, stronger effect = lower value 0.942 | locus YDR137W, strain rgp1, stronger effect = lower value 0.922 | locus YDR159W, strain sac3, stronger effect = lower value 1.04 | locus YDR195W, strain ref2 1.11 | locus YDR297W, strain sur2, stronger effect = lower value 0.985 | locus YDR334W, strain swr1, stronger effect = lower value 0.994 | locus YDR335W, strain msn5, stronger effect = lower value 1 | locus YDR392W, strain spt3, stronger effect = lower value 0.908 | locus YEL037C, strain rad23, stronger effect = lower value 1 | locus YEL061C, strain CIN8 (second series), stronger effect = lower value 1.01 | locus YER015W, strain faa2, stronger effect = lower value 0.99 | locus YER016W, strain bim1, stronger effect = lower value 1.02 | locus YER111C, strain swi4, stronger effect = lower value 1.01 | locus YER155C, strain BEM2 (second series), stronger effect = lower value 0.926 | locus YFR010W, strain ubp6, stronger effect = lower value 0.985 | locus YGL167C, strain pmr1, stronger effect = lower value 1 | locus YGL173C, strain kem1, stronger effect = lower value 1.01 | locus YGL227W, strain vid30, stronger effect = lower value 1.03 | locus YGL240W, strain doc1, stronger effect = lower value 0.987 | locus YGL253W, strain hxk2, stronger effect = lower value 1.01 | locus YHR013C, strain ard1, stronger effect = lower value 1 | locus YHR027C, strain rpn1, stronger effect = lower value 0.995 | locus YHR030C, strain SLT2, stronger effect = lower value 1.03 | locus YHR079C, strain IRE1, stronger effect = lower value 1.01 | locus YHR142W, strain chs7, stronger effect = lower value 1 | locus YJL092W, strain hpr5, stronger effect = lower value 1.01 | locus YJL095W, strain BCK1 (second series), stronger effect = lower value 0.994 | locus YJL095W, strain BCK1, stronger effect = lower value 0.992 | locus YJL115W, strain asf1, stronger effect = lower value 1.01 | locus YJL129C, strain trk1, stronger effect = lower value 1.03 | locus YJL154C, strain vps35, stronger effect = lower value 1.02 | locus YJL164C, strain tpk1, stronger effect = lower value 0.937 | locus YJL166W, strain qcr8, stronger effect = lower value 0.944 | locus YJL187C, strain SWE1, stronger effect = lower value 0.994 | locus YJR066W, strain TOR1, stronger effect = lower value 0.965 | locus YKL160W, strain elf1, stronger effect = lower value 1 | locus YKR026C, strain gcn3, stronger effect = lower value 1 | locus YKR091W, strain srl3, stronger effect = lower value 1.02 | locus YLL001W, strain dnm1, stronger effect = lower value 1.02 | locus YLL026W, stronger effect = lower value 1 | locus YLL041C, strain sdh2, stronger effect = lower value 1.01 | locus YLR027C, strain aat2, stronger effect = lower value 0.984 | locus YLR113W, strain HOG1, stronger effect = lower value 0.959 | locus YLR258W, strain gsy2, stronger effect = lower value 0.967 | locus YLR262C, strain YPT6 (second series), stronger effect = lower value 0.945 | locus YLR320W, strain mms22, stronger effect = lower value 0.97 | locus YLR342W, strain FKS1, stronger effect = lower value 1 | locus YLR370C, strain arc18, stronger effect = lower value 1 | locus YLR384C, strain iki3, stronger effect = lower value 1.01 | locus YML120C, strain ndi1, stronger effect = lower value 0.936 | locus YMR125W, strain sto1, stronger effect = lower value 1.03 | locus YMR129W, stronger effect = lower value 1.01 | locus YMR205C, strain PFK2, stronger effect = lower value 1.01 | locus YMR231W, strain pep5, stronger effect = lower value 1.01 | locus YNL071W, strain lat1, stronger effect = lower value 0.942 | locus YNL183C, strain NPR1, stronger effect = lower value 0.946 | locus YNL209W, strain ssb2, stronger effect = lower value 0.993 | locus YNL322C, strain KRE1 (second series), stronger effect = lower value 1 | locus YNR049C, strain mso1, stronger effect = lower value 1.01 | locus YOR070C, strain gyp1, stronger effect = lower value 1 | locus YOR080W, strain dia2, stronger effect = lower value 1.01 | locus YOR083W, strain WHI5, stronger effect = lower value 0.978 | locus YOR231W, strain MKK1, stronger effect = lower value 1.03 | locus YOR265W, strain rbl2, stronger effect = lower value 1 | locus YOR270C, strain vph1, stronger effect = lower value 0.977 | locus YOR290C, strain snf2, stronger effect = lower value 0.991 | locus YPL051W, strain arl3, stronger effect = lower value 0.949 | locus YPL078C, strain atp4, stronger effect = lower value 1 | locus YPL106C, strain sse1, stronger effect = lower value 0.95 | locus YPL240C, strain hsp82, stronger effect = lower value 1.02 | locus YPL256C, strain CLN2, stronger effect = lower value 1.01
